The panel holds about 79,000 compounds, 15% with a hit somewhere; the sample as a whole holds those more often. No stated cut-off is given here; in the data, active means growth inhibition above about 70%; inactive means the rest.
Columns and labels:
[1] = NCI Yeast Anticancer Drug Screen. Data for the rad50 strain (AID 155);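 further: 0% = growth of vehicle-only cultures of the same strain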; details: S. cerevisiae rad50 strain growth inhibition; at 50.0 µM; stronger effect = higher value
Summary of the method: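 Yeast carrying a defined DNA repair defect were exposed to test compounds, and growth was compared with vehicle-treated controls to give percent inhibition.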

[2] = NCI Yeast Anticancer Drug Screen. Data for the mec2-1 strain (AID 157); details: S. cerevisiae mec2-1 strain, at 50.0 µM, stronger effect = higher value
Summary of the method: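 mec2-1 yeast strain, carrying an alteration in DNA damage repair or cell cycle control, was exposed to compounds; growth inhibition was measured relative to vehicle-treated controls.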

[3] = NCI Yeast Anticancer Drug Screen. Data for the sgs1 mgt1 strain (AID 161);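 further: 0% = growth of cultures given vehicle only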; details: S. cerevisiae sgs1 mgt1 strain, at 50.0 µM, stronger effect = higher value
Summary of the method: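 Compounds are added to genetically altered yeast, and growth is compared with cultures given vehicle alone to give percent inhibition.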

[4] = NCI Yeast Anticancer Drug Screen. Data for the bub3 strain (AID 167); details: S. cerevisiae bub3 mutant strain, at 50.0 µM, stronger effect = higher value
Summary of the method: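 Compounds were applied to a genetically altered yeast strain carrying a cell-cycle control defect. Growth inhibition was scored against vehicle-treated controls.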

[5] = NCI Yeast Anticancer Drug Screen. Data for the mlh1 rad18 strain (AID 175); details: S. cerevisiae mlh1 rad18 strain growth inhibition; at 50.0 µM; stronger effect = higher value
Summary of the method: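 Growth inhibition of the yeast strain was measured after compound exposure and expressed relative to vehicle-treated controls. The strain carries defined defects in DNA damage repair.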

[6] = NCI Yeast Anticancer Drug Screen. Data for the cln2 rad14 strain (AID 165);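 further: 0% = growth equal to vehicle treated cultures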; details: S. cerevisiae cln2 rad14 strain, at 50.0 µM, stronger effect = higher value
Summary of the method: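 Yeast carrying cln2 and rad14 alterations (cell cycle control and DNA damage repair) were exposed to compounds. Growth inhibition was measured against vehicle-treated controls.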

Measured: growth inhibition

CCCOC(=O)c1c(C)c(C)cc(C)c1C
inactive: [1] 5.9% | [2] 1.75% | [3] 14.6% | [4] -1.3% | [5] -12.3%

CC1CN=C(N(Cc2ccc(F)cc2)C(=O)Nc2ccc(Cl)cc2)S1 (stereo not drawn)
inactive: [1] -35.5% | [2] -8.95% | [3] -41.5% | [4] 7.7% | [5] -34.3%

C/C=C/C#CC#C/C=C/C=C/CC
inactive: [1] 10.1% | [2] 0.7% | [3] -1.35% | [4] 16.6% | [5] -2.05%

CC(=O)OCC(=O)C1(O)C(C)CC2C3CCC4CC(=O)CCC4(C)C3=CCC21C (stereo not drawn)
inactive: [1] 43.1% | [2] -16.6% | [3] 0.65% | [4] 26.1% | [5] 23.8%

Brc1ccncc1
inactive: [1] -10.7% | [2] -47.5% | [3] -1.55% | [4] -21.9% | [5] -13.6%

COc1cc(Br)c(CC2c3cc(OC)c(OC)cc3CCN2C)cc1OC (stereo not drawn)
inactive: [1] -17% | [2] -25.4% | [3] -9.75% | [4] -7.95% | [5] -13.4%

O=C1OC(c2ccccc2)=N/C1=C\c1cccc(F)c1
inactive: [1] -18.4% | [2] -18.2% | [3] -23.1% | [6] -6.95% | [4] -16.1% | [5] 6.25%

O=C(N/N=C/c1ccc(Cl)c([N+](=O)[O-])c1)C(O)(c1ccccc1)c1ccccc1
inactive: [1] 10.2% | [2] -2.7% | [3] 12.4% | [4] -1% | [5] -19.1%

O=C(CNc1ccccc1)c1ccc(O)c(C(=O)O)c1 (tested in a mixture with another compound)
inactive: [1] -8.5% | [2] -12.3% | [3] -11.3% | [4] -0.7% | [5] 0.95%

CN(c1ccccc1)S(=O)(=O)c1ccc(Cl)cc1
inactive: [1] 38% | [2] 19.1% | [3] 32.1% | [4] 43.2% | [5] 25.9%

Nc1cc(Cl)cc(S(=O)(=O)O)c1O
inactive: [1] 1.9% | [2] -0.05% | [3] -2.95% | [4] 9.05% | [5] -13.9%

CN1c2ccccc2C2=C(c3ccccc3)CC[C@@H](C(=O)N3C4CC5CC[C@@]4(CS3(=O)=O)C5(C)C)[C@@H]21 (stereo partly drawn)
inactive: [1] -14.6% | [2] -6.2% | [3] 20.6% | [4] -8.85% | [5] 31.8%

CCCCCc1c2c(c(CCCCC)c3c1-c1cccc4cccc-3c14)-c1ccc(C)cc1C2
inactive: [1] -29.7% | [2] -9.95% | [3] -30.9% | [4] -0.3% | [5] -19.4%

COc1ccc(/C=C/C(=O)c2sc(NC(=S)NC(=O)c3ccccc3F)nc2C)cc1OC
inactive: [1] 21.1% | [2] 8.5% | [3] 37.6% | [4] 30.9% | [5] 22.9%

CCCCN=C1NS(=O)(=O)c2ccccc21
inactive: [1] 15.5% | [2] -11.5% | [3] 13.2% | [4] 0% | [5] -0.6%

CCOC(=O)C(C)F (stereo not drawn)
inactive: [1] 6.1% | [2] -26.1% | [3] 1.55% | [6] -1.15% | [4] -8.45% | [5] 3.75%

O=C(CCC(=O)Nc1ccc(Cl)c(Cl)c1)CC(=O)c1ccc2ccccc2c1
inactive: [1] 22% | [2] 9.6% | [3] 2.45% | [4] 2.2% | [5] -12.1%

N#CCCCCBr
inactive: [1] 12.4% | [2] 6.95% | [3] -4.2% | [4] 15.6% | [5] 7.5%

COc1cc(C2SCC(=O)N2NC(=O)c2ccc(NC(C)=O)cc2)cc(OC)c1OC (stereo not drawn)
inactive: [1] -11.8% | [2] -3.95% | [3] -5.2% | [4] -12.4% | [5] -12.2%

COc1cc(C2SC(N)=Nc3c2c(C)nn3C(=O)c2ccccc2O)ccc1O (stereo not drawn)
inactive: [1] -4.9% | [2] 24.1% | [3] 22.5% | [4] 40.4% | [5] 16%

O=c1[nH]cnc2c1ncn2C1CCC(CO)O1 (stereo not drawn)
inactive: [1] -11% | [2] 14.6% | [3] 11.3% | [4] 1.85% | [5] -8.85%

COc1ccc(N=Nc2c(-c3ccccc3)nn(C(=O)CC(=O)Nc3ccc(OC)cc3)c2-c2ccccc2)cc1
inactive: [1] -17% | [2] -1.7% | [3] -0.8% | [4] 11.7% | [5] -3.35%

CC(C)([NH-])C[NH-].[Cl][Pt+2][Cl]
inactive: [1] -17.1% | [2] -18.8% | [3] -24.5% | [4] -3.8% | [5] 5.1%

O=C(Oc1c(Cl)c(Cl)c(Cl)c(Cl)c1Cl)Oc1c(Cl)c(Cl)c(Cl)c(Cl)c1Cl
inactive: [1] -13.7% | [2] -8.25% | [3] 19.1% | [4] 12.8% | [5] 3.4%

CC(=O)n1c(N)nc2ccccc21
inactive: [1] 21.3% | [2] -2.85% | [3] 6.95% | [4] 1.45% | [5] 28.8%

CSC1=C(c2ccc(Cl)cc2)SC(N2CCCCC2)N1c1ccc([N+](=O)[O-])cc1 (stereo not drawn)
inactive: [1] 0.55% | [2] -0.05% | [3] 1.7% | [4] 5.4% | [5] 4.9%

CC(C)NC(=O)NCCc1c[nH]c2ccccc12
inactive: [1] -49.9% | [2] -11.8% | [3] 1.85% | [4] 16.2% | [5] -13.2%

COc1ccc(/C=C/C(=O)c2sc(NC(=S)NC(=O)c3ccc(Cl)cc3)nc2C)cc1OC
inactive: [1] 16.2% | [2] 13.2% | [3] 28.6% | [4] -1.6% | [5] 7.2%

Nc1c(-c2nc3ccccc3[nH]2)sc(=S)n1-c1ccccc1
inactive: [1] -6.4% | [2] -21.4% | [3] 1.75% | [4] -4.2% | [5] -17.9%

CCN1CCCCC(=N\O)/C(=N/O)CCCC1
inactive: [1] -12.8% | [2] -12.2% | [3] -20.1% | [4] -51.6% | [5] -11.8%

O=CC(Cc1ccccc1)C(=O)CCc1ccccc1.[Cu+2] (stereo not drawn)
inactive: [1] 40.1% | [2] 13.9% | [3] 4.95% | [4] 0.4% | [5] 2.55%

Cc1ccc(S(=O)(=O)Nc2cc3c(cc2NC(=O)C(F)(F)F)-c2ccccc2C3)cc1
inactive: [1] 52.8% | [2] -9% | [3] 38.8% | [4] -1.25% | [5] 46%

O=C(CC(=O)c1ccc(Cl)s1)C(=O)NC1C2CC3CC(C2)CC1C3 (stereo not drawn)
inactive: [1] -15% | [2] 15.9% | [3] 7.9% | [4] 12.2% | [5] 3.55%

O=C(O)c1ccc(OCC(=O)c2ccccc2)cc1
inactive: [1] 6.35% | [2] 16.9% | [3] -5.6% | [4] 36.1% | [5] 8.25%

O=C(O)c1ccccn1
inactive: [1] -37.6% | [2] -3% | [3] 33.8% | [6] -6.1% | [4] -3.85% | [5] 30%

C=C(C)COC(CCC)OCC(=C)C
inactive: [1] 6.85% | [2] 8.1% | [3] -8.45% | [4] -2.3% | [5] 21.1%

Reference: PubChem BioAssay (NCI)
